Growth data for nine molecules are collected here from PubChem BioAssay (NCI).

Among the test systems are HCT-15 colon; HT29 colon; SNB-19 CNS; U251 CNS; PC-3 prostate; SK-MEL-5 melanoma; UACC-62 melanoma; LOX IMVI melanoma; SK-MEL-28 melanoma; SK-MEL-2 melanoma; EKVX NSCLC; SN12C renal; UO-31 renal; TK-10 renal; ACHN renal; CAKI-1 renal; CCRF-CEM leukemia; MOLT-4 leukemia; A498 renal.
What all share (assay): NCI-60 one-dose screen, 48 h (100 = growth as untreated, 0 = no growth, -100 = all killed)
Holding throughout (conditions): 10 µM unless noted

Compounds without any hit were thinned out: in the full panel of roughly 83,000, 20% have a hit.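 How to read the values: 0–100, growth inhibition (40 = 60% inhibited); 0, no net growth; -100 to 0, cell death (-40 = 40% of starting cells died; -100 = all dead).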 Values without a mark were called inactive. Calls of active or inactive are those of the source. How the source made its calls: active means growth percent below 10; inactive means the rest.

For `COc1cc(-c2nn(C(=O)NS(=O)(=O)c3ccccc3)cc2-c2ccncc2)ccc1Cl`, the growth in the experiment on HCT-15 colon is 97.9%; in the experiment on HT29 colon it was 53.9%; in the experiment with SNB-19 CNS, 95.3%; in the experiment on U251 CNS it was 81.6%; in the experiment on PC-3 prostate it was 78.2%; in the experiment with SK-MEL-5 melanoma, 95.6%. Further, the growth was 66.7% with UACC-62 melanoma; 71.5% in the experiment on LOX IMVI melanoma; 91.8% in the experiment with SK-MEL-28 melanoma; 94.8% with SK-MEL-2 melanoma; 56.1% in the experiment on EKVX NSCLC; 82.4% in the experiment with SN12C renal. The growth in the experiment with UO-31 renal is 69.7%; in the experiment on TK-10 renal it was 83%; in the experiment with ACHN renal, 80.3%; with CAKI-1 renal, 84.8%; with CCRF-CEM leukemia it was 92.8%; in the experiment with MOLT-4 leukemia, 83.9%.
As to `Cc1c(C(=N)C(C#N)C#N)c(=N)oc2c1ccc1ccccc12`, the growth is 74.2% with HCT-15 colon; 93.3% in the experiment with HT29 colon; 103% in the experiment with SNB-19 CNS; 87.4% in the experiment with U251 CNS; 97.8% in the experiment on PC-3 prostate; 83.7% with SK-MEL-5 melanoma. For the same molecule, the growth in the experiment on UACC-62 melanoma is 78.3%; in the experiment on LOX IMVI melanoma it was 92.8%; with SK-MEL-28 melanoma, 124%; in the experiment with SK-MEL-2 melanoma it was 26.6%; in the experiment with EKVX NSCLC, 26.9%; in the experiment on SN12C renal it was 88.7%. The growth in the experiment on UO-31 renal is 85.5%; in the experiment on TK-10 renal, 121%; with ACHN renal it was 86.4%; in the experiment on A498 renal, 85.2%; in the experiment on CCRF-CEM leukemia it was 66.1%; with MOLT-4 leukemia, 64.3%.
On to `O=C(O)/C=C/C(=O)c1ccc(Cl)cc1`, for which the growth in the experiment on HCT-15 colon was 103%; in the experiment with HT29 colon, 91.3%; with SNB-19 CNS, 111%; in the experiment with U251 CNS it was 100%; in the experiment with PC-3 prostate, 106%; with SK-MEL-5 melanoma it was 107%. Besides, the growth is 109% in the experiment on UACC-62 melanoma; 105% with LOX IMVI melanoma; 115% in the experiment on SK-MEL-28 melanoma; 109% in the experiment on SK-MEL-2 melanoma; 114% in the experiment with EKVX NSCLC; 112% in the experiment with SN12C renal. Further, the growth in the experiment with UO-31 renal is 90.1%; in the experiment with ACHN renal, 106%; with CAKI-1 renal it was 107%; in the experiment with A498 renal, 107%.
Turning to `CCOC(=O)c1ccc(NC(=O)N2CC(C)OC(C)C2)cc1` (stereo not given), the growth was 96.2% in the experiment on HCT-15 colon; 101% in the experiment with HT29 colon; 93.2% in the experiment with SNB-19 CNS; 97.4% in the experiment on U251 CNS; 103% in the experiment on PC-3 prostate; 99.7% in the experiment with SK-MEL-5 melanoma. The growth in the experiment on UACC-62 melanoma is 87.6%; with LOX IMVI melanoma, 96%; with SK-MEL-28 melanoma, 98.5%; with SK-MEL-2 melanoma it was 113%; in the experiment on EKVX NSCLC it was 108%; in the experiment with SN12C renal, 97.4%. In addition, the growth was 4.84% (active) in the experiment on UO-31 renal; 125% with TK-10 renal; 96.7% in the experiment on ACHN renal; 80.6% with A498 renal; 102% with CCRF-CEM leukemia; 99.9% in the experiment on MOLT-4 leukemia.
As to `N#Cc1c(-c2ccccc2)cc(-c2ccccc2)n(CC(=O)NO)c1=O`, the growth was 16.8% with HCT-15 colon; 33.5% with HT29 colon; 77% in the experiment with SNB-19 CNS; 52.5% in the experiment on U251 CNS; 34.9% in the experiment with PC-3 prostate; 14.6% in the experiment with SK-MEL-5 melanoma. For the same molecule, the growth is 64.5% with UACC-62 melanoma; -90.5% (active) with LOX IMVI melanoma; 75.7% with SK-MEL-28 melanoma; 34.5% in the experiment with SK-MEL-2 melanoma; 41.7% with EKVX NSCLC; 47.8% with SN12C renal. For the same molecule, the growth with UO-31 renal was 25.2%; in the experiment on TK-10 renal, 73.1%; in the experiment on ACHN renal, 43.3%; in the experiment on CAKI-1 renal, 20.8%; in the experiment with CCRF-CEM leukemia, -19.2% (active); in the experiment on MOLT-4 leukemia, -5.67% (active).
Turning to `Cc1cc(N/N=C/c2nc(-c3ccccc3)oc2C)c2cc(Br)ccc2n1`, the growth with HCT-15 colon is 43.6%; in the experiment on HT29 colon, 65.6%; in the experiment on SNB-19 CNS, 91.2%; in the experiment with U251 CNS, 38.5%; in the experiment with PC-3 prostate, 79.5%; in the experiment on SK-MEL-5 melanoma it was 103%. For the same molecule, the growth was 88.3% in the experiment on UACC-62 melanoma; -31.7% (active) in the experiment on LOX IMVI melanoma; 26% with SK-MEL-28 melanoma; 106% in the experiment on SK-MEL-2 melanoma; 107% with EKVX NSCLC; 32.3% in the experiment with SN12C renal. Also, the growth with UO-31 renal is 78.1%; in the experiment with TK-10 renal, 101%; in the experiment on CAKI-1 renal, 80%; with A498 renal, 66.1%; in the experiment with CCRF-CEM leukemia, 27.7%; in the experiment with MOLT-4 leukemia it was 50.5%.
As to `O=C(NNC(=O)N1c2ccccc2C=Cc2ccccc21)c1ccccc1`, the growth in the experiment on HCT-15 colon was 101%; with HT29 colon it was 103%; with SNB-19 CNS it was 100%; in the experiment with U251 CNS, 109%; in the experiment with PC-3 prostate, 98.5%; in the experiment with SK-MEL-5 melanoma it was 104%. The growth is 101% in the experiment with UACC-62 melanoma; 104% in the experiment with LOX IMVI melanoma; 102% in the experiment on SK-MEL-28 melanoma; 119% with SK-MEL-2 melanoma; 91.7% in the experiment on EKVX NSCLC; 102% in the experiment on SN12C renal. Moreover, the growth in the experiment with UO-31 renal is 96%; with TK-10 renal it was 96%; in the experiment on CAKI-1 renal, 97.3%; in the experiment on A498 renal, 103%; with CCRF-CEM leukemia it was 98.9%; in the experiment with MOLT-4 leukemia it was 102%.
Regarding `C1=Cc2ccccc2N(c2nnc(-c3ccccc3)o2)c2ccccc21`, the growth in the experiment on HCT-15 colon is 45.8%; with HT29 colon, 102%; with SNB-19 CNS, 96.7%; in the experiment on U251 CNS, 66.8%; with PC-3 prostate it was 60.6%; with SK-MEL-5 melanoma, 72%. The growth in the experiment on UACC-62 melanoma was 86.4%; in the experiment on LOX IMVI melanoma, 79.9%; in the experiment on SK-MEL-28 melanoma, 98.2%; with SK-MEL-2 melanoma, 108%; in the experiment with EKVX NSCLC, 94.3%; in the experiment with SN12C renal, 96.2%. For the same molecule, the growth with UO-31 renal is 83.9%; in the experiment on TK-10 renal, 114%; in the experiment with CAKI-1 renal it was 83.3%; in the experiment with A498 renal, 80%; with CCRF-CEM leukemia, 73.9%; in the experiment with MOLT-4 leukemia, 83.5%.
With `CC(C)(C)n1cc(-c2ccnc(NCCNS(=O)(=O)c3ccc(F)cc3)c2)c(-c2cccc(O)c2)n1`, the growth with HCT-15 colon was 8.99% (active); in the experiment with HT29 colon, 15.8%; in the experiment on SNB-19 CNS it was 71.3%; in the experiment with U251 CNS, 48.4%; in the experiment on PC-3 prostate it was 35.5%; with SK-MEL-5 melanoma, 19.4%. Moreover, the growth is 61.8% in the experiment with UACC-62 melanoma; 31.2% with LOX IMVI melanoma; 52.4% in the experiment on SK-MEL-28 melanoma; 66.5% in the experiment with SK-MEL-2 melanoma; 63% in the experiment with EKVX NSCLC; 55.8% in the experiment on SN12C renal. Besides, the growth in the experiment with UO-31 renal was 53.9%; in the experiment with TK-10 renal, 102%; with CAKI-1 renal it was 61.3%; in the experiment with A498 renal, 56.7%; in the experiment with CCRF-CEM leukemia, 46.4%; with MOLT-4 leukemia, 35.3%.
